# Laboratory results reported in ChEMBL document CHEMBL2218924, “A broad activity screen in support of a chemogenomic map for kinase signalling research and drug discovery” (Biochem J, 2013).
# Legend:
# [1] = biological target: T1, Ephrin type-A receptor 3 (Homo sapiens) (UniProt P29320); details: at 10 µM
# T1 sequence (whole entry): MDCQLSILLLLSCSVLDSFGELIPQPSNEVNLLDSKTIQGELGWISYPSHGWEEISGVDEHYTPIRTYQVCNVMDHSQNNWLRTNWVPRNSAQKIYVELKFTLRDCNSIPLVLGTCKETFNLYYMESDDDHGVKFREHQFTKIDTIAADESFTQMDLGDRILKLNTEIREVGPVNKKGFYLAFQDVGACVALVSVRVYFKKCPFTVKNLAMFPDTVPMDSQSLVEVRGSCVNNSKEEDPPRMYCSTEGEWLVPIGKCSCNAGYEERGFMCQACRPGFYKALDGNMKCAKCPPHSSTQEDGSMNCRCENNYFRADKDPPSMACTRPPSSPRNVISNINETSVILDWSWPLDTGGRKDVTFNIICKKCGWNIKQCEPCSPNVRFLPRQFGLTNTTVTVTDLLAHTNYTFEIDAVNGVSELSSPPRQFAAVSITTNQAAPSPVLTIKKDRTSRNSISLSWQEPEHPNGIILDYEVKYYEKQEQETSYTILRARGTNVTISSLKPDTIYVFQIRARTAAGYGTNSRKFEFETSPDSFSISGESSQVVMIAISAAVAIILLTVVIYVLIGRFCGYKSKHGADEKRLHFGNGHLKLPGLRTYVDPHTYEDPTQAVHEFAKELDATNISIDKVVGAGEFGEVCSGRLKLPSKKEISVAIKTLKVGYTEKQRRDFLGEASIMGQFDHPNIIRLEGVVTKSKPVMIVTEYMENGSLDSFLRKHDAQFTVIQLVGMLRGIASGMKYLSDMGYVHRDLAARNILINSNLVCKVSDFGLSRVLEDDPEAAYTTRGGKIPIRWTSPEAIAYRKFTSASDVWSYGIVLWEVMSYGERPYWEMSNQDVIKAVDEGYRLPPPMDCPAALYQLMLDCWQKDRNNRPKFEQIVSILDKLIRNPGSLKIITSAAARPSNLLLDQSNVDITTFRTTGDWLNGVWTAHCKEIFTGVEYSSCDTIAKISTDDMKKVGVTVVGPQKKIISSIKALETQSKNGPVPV
# [2] = biological target: Ephrin type-A receptor 4 (Homo sapiens) (UniProt P54764); details: at 1 µM
# [3] = biological target: Ephrin type-A receptor 4 (Homo sapiens) (UniProt P54764); details: at 10 µM
# [4] = biological target: Ephrin type-A receptor 5 (Homo sapiens) (UniProt P54756); details: at 1 µM
# [5] = biological target: Ephrin type-A receptor 5 (Homo sapiens) (UniProt P54756); details: at 10 µM
# [6] = biological target: Ephrin type-A receptor 7 (Homo sapiens) (UniProt Q15375); details: at 1 µM
# [7] = biological target: Ephrin type-A receptor 7 (Homo sapiens) (UniProt Q15375); details: at 10 µM
# [8] = biological target: T2, Ephrin type-A receptor 8 (Homo sapiens) (UniProt P29322); details: at 1 µM
# T2 sequence (whole entry): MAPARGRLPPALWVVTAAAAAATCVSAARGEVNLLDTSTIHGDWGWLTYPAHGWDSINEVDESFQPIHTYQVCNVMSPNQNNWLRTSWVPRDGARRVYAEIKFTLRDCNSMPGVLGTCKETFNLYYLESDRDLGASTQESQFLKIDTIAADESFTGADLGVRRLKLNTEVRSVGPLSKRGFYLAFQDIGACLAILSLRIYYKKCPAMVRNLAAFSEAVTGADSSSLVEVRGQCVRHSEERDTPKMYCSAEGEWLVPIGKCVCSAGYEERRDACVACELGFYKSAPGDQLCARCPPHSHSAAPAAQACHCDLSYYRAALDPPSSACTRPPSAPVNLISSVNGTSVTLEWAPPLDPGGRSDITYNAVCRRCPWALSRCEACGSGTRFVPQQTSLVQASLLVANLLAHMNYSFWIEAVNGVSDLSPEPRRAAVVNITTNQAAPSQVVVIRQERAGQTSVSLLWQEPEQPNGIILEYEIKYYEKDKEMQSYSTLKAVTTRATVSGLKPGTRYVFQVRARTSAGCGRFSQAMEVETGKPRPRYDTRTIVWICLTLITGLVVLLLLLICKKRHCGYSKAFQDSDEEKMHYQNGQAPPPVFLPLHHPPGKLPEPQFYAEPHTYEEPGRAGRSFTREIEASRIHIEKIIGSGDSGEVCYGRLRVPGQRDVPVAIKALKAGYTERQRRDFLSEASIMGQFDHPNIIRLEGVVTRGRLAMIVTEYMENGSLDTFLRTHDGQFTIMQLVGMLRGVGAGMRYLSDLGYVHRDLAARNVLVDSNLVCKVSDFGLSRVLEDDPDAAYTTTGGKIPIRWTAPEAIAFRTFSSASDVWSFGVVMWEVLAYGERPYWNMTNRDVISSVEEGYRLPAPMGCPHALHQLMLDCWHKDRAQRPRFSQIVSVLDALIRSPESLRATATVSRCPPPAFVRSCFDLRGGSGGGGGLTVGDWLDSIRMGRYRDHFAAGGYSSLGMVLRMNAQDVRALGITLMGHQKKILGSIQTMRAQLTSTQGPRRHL
# [9] = biological target: T2, Ephrin type-A receptor 8 (Homo sapiens); details: at 10 µM
# [10] = biological target: T3, Ephrin type-B receptor 1 (Homo sapiens) (UniProt P54762); details: at 1 µM
# T3 sequence (whole entry): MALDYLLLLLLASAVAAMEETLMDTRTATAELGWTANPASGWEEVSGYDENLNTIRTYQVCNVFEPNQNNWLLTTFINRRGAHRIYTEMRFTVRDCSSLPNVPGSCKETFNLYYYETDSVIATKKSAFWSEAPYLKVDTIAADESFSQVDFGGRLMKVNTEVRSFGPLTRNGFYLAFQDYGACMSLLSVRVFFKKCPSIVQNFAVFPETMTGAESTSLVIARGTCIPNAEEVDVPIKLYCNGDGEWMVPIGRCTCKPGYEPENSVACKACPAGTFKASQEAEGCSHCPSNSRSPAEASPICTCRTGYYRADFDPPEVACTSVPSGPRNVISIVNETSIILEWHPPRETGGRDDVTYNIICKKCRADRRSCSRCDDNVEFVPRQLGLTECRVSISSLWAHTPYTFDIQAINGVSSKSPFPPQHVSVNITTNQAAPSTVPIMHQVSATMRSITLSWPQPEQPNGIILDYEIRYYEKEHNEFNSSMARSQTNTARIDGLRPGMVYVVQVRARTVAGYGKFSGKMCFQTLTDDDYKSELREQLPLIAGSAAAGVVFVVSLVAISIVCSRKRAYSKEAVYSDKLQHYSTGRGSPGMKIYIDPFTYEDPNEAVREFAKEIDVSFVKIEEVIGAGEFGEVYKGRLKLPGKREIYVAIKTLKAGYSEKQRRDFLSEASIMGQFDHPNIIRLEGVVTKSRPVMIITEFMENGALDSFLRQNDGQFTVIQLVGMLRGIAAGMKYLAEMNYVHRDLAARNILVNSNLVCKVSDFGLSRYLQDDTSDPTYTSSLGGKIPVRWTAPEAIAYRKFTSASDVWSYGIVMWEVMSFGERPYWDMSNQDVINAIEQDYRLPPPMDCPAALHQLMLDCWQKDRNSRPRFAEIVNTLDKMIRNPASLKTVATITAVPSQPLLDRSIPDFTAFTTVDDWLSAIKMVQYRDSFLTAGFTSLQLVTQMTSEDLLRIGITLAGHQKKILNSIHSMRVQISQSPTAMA
# [11] = biological target: T3, Ephrin type-B receptor 1 (Homo sapiens); details: at 10 µM
# [12] = biological target: T4, Ephrin type-B receptor 2 (Homo sapiens) (UniProt P29323); details: at 1 µM
# T4 sequence (whole entry): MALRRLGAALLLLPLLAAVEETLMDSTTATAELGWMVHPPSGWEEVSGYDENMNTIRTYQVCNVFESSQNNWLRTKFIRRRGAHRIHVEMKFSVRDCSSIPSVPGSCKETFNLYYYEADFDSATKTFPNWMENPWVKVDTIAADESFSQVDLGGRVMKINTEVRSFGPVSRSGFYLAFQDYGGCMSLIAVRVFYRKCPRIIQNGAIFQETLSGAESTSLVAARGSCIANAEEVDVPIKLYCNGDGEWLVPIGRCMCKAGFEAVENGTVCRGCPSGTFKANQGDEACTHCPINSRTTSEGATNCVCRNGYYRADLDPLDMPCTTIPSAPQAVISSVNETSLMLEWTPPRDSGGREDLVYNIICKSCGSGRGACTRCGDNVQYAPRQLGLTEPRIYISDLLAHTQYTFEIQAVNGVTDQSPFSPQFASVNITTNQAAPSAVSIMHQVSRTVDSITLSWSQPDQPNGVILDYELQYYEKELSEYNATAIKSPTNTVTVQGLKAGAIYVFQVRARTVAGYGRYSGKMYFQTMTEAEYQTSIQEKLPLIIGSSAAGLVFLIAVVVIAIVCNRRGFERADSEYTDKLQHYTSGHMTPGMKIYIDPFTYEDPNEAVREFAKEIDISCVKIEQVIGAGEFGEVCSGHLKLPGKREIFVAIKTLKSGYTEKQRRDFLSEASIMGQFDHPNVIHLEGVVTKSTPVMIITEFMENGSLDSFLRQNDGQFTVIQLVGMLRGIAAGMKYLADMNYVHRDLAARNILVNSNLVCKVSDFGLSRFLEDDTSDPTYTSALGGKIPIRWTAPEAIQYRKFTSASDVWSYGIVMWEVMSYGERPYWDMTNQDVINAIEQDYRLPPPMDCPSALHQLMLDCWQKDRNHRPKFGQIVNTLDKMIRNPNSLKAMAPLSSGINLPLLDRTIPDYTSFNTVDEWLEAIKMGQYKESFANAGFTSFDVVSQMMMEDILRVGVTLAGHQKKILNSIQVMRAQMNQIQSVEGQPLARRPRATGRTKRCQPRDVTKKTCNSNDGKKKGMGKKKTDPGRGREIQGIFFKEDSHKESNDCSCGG
# [13] = biological target: T4, Ephrin type-B receptor 2 (Homo sapiens); details: at 10 µM
# [14] = biological target: T5, Ephrin type-B receptor 3 (Homo sapiens) (UniProt P54753); details: at 1 µM
# T5 sequence (whole entry): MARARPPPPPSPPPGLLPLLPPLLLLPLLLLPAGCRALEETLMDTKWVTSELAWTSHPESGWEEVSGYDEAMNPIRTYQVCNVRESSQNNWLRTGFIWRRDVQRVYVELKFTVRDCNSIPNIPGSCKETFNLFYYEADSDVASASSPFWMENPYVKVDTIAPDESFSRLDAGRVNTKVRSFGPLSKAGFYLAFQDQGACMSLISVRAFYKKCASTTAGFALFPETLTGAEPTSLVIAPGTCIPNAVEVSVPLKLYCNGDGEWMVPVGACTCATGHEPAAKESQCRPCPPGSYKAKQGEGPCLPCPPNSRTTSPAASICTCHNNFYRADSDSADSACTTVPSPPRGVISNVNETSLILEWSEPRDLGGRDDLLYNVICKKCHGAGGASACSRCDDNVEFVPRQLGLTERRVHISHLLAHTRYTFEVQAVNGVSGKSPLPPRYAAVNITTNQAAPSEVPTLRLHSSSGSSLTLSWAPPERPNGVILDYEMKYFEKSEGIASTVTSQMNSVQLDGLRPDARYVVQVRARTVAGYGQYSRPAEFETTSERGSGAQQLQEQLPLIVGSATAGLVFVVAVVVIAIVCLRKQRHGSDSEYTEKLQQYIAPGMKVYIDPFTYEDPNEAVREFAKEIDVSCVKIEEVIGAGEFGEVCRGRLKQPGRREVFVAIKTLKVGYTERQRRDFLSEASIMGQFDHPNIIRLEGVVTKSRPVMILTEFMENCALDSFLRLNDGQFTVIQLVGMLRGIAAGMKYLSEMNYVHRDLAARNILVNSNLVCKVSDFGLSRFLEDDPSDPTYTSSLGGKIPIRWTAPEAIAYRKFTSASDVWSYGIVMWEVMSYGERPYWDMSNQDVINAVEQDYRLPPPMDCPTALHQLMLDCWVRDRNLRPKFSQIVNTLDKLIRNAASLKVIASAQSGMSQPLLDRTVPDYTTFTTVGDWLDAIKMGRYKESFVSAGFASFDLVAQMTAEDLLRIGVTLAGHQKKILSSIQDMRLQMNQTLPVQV
# [15] = biological target: T5, Ephrin type-B receptor 3 (Homo sapiens); details: at 10 µM
# [16] = biological target: T6, Ephrin type-B receptor 4 (Homo sapiens) (UniProt P54760); details: at 1 µM
# T6 sequence (whole entry): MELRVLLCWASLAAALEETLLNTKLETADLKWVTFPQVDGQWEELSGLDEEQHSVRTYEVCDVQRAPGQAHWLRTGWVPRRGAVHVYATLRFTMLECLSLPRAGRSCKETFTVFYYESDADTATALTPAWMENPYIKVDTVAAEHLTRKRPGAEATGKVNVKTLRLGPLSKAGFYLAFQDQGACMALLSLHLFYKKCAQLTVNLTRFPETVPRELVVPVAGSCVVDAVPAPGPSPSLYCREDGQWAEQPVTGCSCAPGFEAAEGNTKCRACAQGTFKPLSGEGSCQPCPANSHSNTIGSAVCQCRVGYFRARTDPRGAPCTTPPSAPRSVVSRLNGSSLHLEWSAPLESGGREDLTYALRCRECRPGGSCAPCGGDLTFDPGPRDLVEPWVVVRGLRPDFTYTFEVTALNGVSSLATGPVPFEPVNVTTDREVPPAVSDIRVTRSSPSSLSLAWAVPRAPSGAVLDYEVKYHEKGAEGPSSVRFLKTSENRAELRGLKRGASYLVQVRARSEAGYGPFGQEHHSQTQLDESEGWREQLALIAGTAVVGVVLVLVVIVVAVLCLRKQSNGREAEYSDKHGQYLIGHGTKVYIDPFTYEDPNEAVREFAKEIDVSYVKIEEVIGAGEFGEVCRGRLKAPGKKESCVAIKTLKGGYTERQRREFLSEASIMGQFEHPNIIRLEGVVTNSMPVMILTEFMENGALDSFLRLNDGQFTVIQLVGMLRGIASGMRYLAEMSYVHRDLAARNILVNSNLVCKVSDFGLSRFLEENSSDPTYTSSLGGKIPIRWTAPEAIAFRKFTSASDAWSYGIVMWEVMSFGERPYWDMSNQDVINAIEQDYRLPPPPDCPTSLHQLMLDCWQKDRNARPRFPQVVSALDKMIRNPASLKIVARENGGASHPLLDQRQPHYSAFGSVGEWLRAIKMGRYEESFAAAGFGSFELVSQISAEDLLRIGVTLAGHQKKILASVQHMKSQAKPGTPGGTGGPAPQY
# [17] = biological target: T6, Ephrin type-B receptor 4 (Homo sapiens); details: at 10 µM
# [18] = biological target: Receptor tyrosine-protein kinase erbB-4 (Homo sapiens) (UniProt Q15303); details: at 1 µM
# Chain of Receptor tyrosine-protein kinase erbB-4 (Homo sapiens) (Q15303 whole entry): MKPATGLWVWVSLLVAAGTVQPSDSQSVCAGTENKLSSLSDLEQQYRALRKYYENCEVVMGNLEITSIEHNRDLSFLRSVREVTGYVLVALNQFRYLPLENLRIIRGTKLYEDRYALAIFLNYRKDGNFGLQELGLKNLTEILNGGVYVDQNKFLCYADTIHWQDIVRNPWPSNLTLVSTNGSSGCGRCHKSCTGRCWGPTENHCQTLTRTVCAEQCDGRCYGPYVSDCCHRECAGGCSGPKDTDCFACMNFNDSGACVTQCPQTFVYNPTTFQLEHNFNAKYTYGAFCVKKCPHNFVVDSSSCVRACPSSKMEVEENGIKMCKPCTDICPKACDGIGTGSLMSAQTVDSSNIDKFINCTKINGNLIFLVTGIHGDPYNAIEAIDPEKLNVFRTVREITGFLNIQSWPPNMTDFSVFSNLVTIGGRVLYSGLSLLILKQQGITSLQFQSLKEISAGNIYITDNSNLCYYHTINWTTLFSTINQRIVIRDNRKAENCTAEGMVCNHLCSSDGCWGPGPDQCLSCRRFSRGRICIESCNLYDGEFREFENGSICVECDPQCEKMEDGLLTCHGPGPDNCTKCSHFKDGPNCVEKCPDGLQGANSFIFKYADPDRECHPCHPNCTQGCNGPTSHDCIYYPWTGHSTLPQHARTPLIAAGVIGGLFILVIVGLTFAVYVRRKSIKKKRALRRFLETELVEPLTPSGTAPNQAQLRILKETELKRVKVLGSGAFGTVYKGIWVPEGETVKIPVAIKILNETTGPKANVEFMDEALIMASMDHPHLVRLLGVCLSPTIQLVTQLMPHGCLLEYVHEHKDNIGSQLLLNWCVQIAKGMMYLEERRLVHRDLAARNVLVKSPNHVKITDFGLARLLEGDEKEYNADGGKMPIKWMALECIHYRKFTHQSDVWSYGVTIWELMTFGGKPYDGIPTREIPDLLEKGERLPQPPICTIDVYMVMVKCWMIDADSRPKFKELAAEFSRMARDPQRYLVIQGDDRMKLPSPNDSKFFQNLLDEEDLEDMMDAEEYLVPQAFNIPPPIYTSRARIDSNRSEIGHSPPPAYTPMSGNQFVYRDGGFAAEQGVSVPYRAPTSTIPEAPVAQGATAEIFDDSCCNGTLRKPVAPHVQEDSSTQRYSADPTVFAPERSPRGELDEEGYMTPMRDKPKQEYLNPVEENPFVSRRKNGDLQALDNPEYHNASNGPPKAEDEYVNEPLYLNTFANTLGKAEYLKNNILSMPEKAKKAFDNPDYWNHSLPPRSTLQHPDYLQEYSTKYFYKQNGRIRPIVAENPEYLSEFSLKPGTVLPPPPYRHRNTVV
# Chain of Ephrin type-A receptor 7 (Homo sapiens) (Q15375 28-998 limits assumed): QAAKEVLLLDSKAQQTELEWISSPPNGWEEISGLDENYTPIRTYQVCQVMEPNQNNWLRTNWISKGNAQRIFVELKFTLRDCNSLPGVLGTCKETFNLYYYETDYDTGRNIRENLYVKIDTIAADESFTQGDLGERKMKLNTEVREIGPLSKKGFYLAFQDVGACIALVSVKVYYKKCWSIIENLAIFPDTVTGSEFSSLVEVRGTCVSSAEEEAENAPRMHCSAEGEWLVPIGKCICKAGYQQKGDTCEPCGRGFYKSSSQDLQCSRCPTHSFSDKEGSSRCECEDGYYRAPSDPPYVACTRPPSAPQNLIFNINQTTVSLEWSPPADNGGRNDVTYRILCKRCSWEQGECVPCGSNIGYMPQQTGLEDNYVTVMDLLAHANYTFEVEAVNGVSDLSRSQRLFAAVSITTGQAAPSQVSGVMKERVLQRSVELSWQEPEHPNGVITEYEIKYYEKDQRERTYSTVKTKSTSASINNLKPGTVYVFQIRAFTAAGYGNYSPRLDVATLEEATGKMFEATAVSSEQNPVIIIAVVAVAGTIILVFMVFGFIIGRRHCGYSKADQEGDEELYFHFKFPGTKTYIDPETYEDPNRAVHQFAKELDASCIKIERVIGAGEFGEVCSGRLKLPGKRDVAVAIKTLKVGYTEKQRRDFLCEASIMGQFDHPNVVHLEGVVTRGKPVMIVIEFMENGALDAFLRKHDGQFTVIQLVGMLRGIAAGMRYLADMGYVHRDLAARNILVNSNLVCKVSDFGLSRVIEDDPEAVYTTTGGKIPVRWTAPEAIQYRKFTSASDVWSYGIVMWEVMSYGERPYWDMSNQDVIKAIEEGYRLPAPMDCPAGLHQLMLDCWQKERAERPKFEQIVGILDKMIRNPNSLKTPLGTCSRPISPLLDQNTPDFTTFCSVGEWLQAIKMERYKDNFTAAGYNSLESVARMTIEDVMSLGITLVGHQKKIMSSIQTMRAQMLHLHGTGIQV
# Chain of Ephrin type-A receptor 4 (Homo sapiens) (P54764 whole entry): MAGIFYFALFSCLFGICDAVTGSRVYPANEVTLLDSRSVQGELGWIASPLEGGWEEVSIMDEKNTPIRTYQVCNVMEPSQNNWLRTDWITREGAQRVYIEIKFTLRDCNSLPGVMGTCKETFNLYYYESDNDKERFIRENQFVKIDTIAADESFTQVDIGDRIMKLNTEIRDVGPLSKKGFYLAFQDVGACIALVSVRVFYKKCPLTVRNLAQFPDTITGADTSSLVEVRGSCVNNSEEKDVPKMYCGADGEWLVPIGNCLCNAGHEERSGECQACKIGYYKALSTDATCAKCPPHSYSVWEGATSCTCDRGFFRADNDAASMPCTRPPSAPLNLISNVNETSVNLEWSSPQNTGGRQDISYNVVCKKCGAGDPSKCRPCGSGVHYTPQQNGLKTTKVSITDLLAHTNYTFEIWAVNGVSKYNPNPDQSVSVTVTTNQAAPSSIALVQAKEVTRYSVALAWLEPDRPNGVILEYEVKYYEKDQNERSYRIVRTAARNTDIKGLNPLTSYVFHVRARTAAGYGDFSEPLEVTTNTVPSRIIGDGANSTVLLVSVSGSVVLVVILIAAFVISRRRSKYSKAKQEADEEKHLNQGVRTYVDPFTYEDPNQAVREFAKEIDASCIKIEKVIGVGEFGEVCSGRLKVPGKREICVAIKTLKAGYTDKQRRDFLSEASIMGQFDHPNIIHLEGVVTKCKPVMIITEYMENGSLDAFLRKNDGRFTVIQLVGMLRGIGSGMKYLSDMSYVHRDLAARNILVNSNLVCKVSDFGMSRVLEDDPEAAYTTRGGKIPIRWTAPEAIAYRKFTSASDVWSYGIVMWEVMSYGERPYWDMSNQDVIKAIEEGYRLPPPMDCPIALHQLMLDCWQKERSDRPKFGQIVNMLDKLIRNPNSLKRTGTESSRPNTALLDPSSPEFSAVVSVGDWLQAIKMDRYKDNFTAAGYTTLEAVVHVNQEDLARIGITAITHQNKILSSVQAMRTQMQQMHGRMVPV
# Chain of Ephrin type-A receptor 5 (Homo sapiens) (P54756 whole entry): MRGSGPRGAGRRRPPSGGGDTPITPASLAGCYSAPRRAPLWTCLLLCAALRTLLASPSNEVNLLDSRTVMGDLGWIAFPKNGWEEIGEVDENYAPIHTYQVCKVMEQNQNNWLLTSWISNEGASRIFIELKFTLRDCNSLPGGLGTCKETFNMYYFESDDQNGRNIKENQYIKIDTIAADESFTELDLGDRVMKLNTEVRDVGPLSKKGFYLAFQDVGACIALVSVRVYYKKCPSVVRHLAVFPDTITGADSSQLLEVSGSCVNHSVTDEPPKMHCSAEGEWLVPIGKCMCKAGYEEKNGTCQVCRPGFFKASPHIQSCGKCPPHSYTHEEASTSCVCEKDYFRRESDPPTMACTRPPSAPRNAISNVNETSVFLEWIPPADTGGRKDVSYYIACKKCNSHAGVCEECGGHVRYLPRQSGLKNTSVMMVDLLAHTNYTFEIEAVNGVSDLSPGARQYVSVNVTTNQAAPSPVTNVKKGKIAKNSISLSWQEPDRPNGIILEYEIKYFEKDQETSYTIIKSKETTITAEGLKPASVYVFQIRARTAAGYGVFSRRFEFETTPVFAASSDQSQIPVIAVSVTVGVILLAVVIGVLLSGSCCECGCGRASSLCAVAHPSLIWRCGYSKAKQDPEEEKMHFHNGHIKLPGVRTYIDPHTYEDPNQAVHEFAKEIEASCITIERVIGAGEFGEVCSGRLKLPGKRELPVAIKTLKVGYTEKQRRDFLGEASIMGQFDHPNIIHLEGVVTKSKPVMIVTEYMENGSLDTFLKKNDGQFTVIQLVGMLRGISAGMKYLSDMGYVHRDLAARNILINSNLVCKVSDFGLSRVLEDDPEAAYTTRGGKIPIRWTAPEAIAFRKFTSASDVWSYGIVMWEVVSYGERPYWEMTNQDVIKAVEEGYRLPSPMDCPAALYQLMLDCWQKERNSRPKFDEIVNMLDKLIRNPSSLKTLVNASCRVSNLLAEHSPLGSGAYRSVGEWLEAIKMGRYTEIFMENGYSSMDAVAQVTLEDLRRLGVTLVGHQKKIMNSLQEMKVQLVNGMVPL
smiles,measurement,setting,value
c1ccc2c(-c3ccncc3)c[nH]c2c1,residual activity,[1],92%
same,residual activity,[2],109%
same,residual activity,[3],98%
same,residual activity,[4],102%
same,residual activity,[5],111%
same,residual activity,[6],99%
same,residual activity,[7],84%
same,residual activity,[8],96%
same,residual activity,[9],92%
same,residual activity,[10],108%
same,residual activity,[11],110%
same,residual activity,[12],108%
same,residual activity,[13],111%
same,residual activity,[14],106% (inactive)
same,residual activity,[15],112%
same,residual activity,[16],111%
same,residual activity,[17],108%
same,residual activity,[18],88%
